Experimental data reported in PubChem BioAssay (Tox21).
Several values for one entry are separate records, joined by “and”; a condition that tells them apart may be missing. Identical values can stand only once. Inconclusive results are not listed. Entries that show only a call come without a potency. Some compounds were tested as several samples or in several runs, with calls that do not always agree. Activity calls are given as the source filed them. Unless noted, the call rests on the fitted dose curve; in most records, active means well fitted curve in the direction sought with a large enough effect in the repeat runs; inconclusive means weak or mixed curves; inactive means no such curve, though single readings can be large; an effect the other way counts as inactive or inconclusive.

Experiments:
[1] = qHTS assay to identify small molecule agonists of the RXR signaling pathway - cell viability counter screen (AID 1159529); further: nearly all actives have a fitted effect of over 50% in size; further: potency means the concentration at half of the fitted maximal effect
Method in brief: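 RXR-alpha-UAS-bla HEK 293T cells in medium with 2% charcoal-stripped FBS were pre-incubated 5 hr, then compound-treated 16 hr at 37 C. Viability was read by CellTiter-Glo luminescence in the same wells as the beta-lactamase assay, with tetraoctyl ammonium bromide as positive control.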

[2] = qHTS assay to identify small molecule antagonists of the retinoid acid receptor (RAR) signaling pathway - cell viability counter screen (AID 1159551); further: nearly all actives have a fitted effect of over 35% in size; further: potency means the concentration at half of the fitted maximal effect
Method in brief: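 Measured by luminescent ATP detection, viability reflects C3RL4 cells treated 6 h at 37 C with test chemicals in the presence of 1 uM (final) retinol.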

[3] = qHTS assay to identify small molecule antagonists of the retinoic acid receptor (RAR) signaling pathway (AID 1159552; further: nearly all actives have a fitted effect of over 50% in size; further: potency means the concentration at half of the fitted maximal effect)
Method in brief: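 Retinol signaling pathway inhibitors screened in C3RL4 RARE-luciferase reporter cells seeded overnight at 37 C, then compounds added with 1 uM (final) retinol as pathway substrate. After 6 hr at 37 C, luciferase luminescence read after 30 min at room temperature.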

[4] = qHTS assay to identify small molecule agonists of the retinoic acid receptor (RAR) signaling pathway (AID 1159553); further: potency means the concentration at half of the fitted maximal effect
Method in brief: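 6 hr compound exposure (DMSO vehicle) of overnight-plated C3RL4 RARE-luc cells at 37 C; luminescence quantified after 30 min RT with luciferase reagent.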

[5] = qHTS assay to identify small molecule antagonists of the estrogen related receptor (ERR) signaling pathway - cell viability counter screen (AID 1224818); further: series mostly up to about 46 µM
Method in brief: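 Compounds dissolved in DMSO were applied to ERR cells seeded at 2,000 per well 6 h earlier. Cell viability followed 17.5 h later via 30-min CellTiter-Fluor fluorescence.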

[6] = qHTS assay to identify small molecule antagonists of the estrogen related receptor (ERR) signaling pathway (AID 1224819; further: nearly all actives have a fitted effect of over 50% in size; further: potency means the concentration at half of the fitted maximal effect)
Method in brief: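 Compounds dissolved in DMSO were pin-transferred onto ERR cells that had been plated 6 h earlier, and cells were then incubated 18 h at 37 C; signal was luciferase luminescence via One-Glo.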

[7] = qHTS assay to identify small molecule agonists of the estrogen related receptor (ERR) signaling pathway (AID 1224820)
Method in brief: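 Luminescence readout (One-Glo, 30 min RT) from NTP-supplied ERR cell line exposed to compounds for 18 h at 37 C. Cells seeded 2,000 per well and pre-incubated 6 h before pin-tool compound transfer.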

[8] = qHTS assay to identify small molecule antagonists of the estrogen related receptor signaling pathway with the pleiotropic PPARgamma coactivator (PGC) cell viability counter screen (AID 1224822; further: series mostly up to about 46 µM)
Method in brief: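 Counter screen for cell viability: PGC/ERR cells, 6 h pre-incubation after plating, 17.5 h compound exposure at 37 C, fluorescence from CellTiter-Fluor after 30 min.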

[9] = qHTS assay to identify small molecule agonists of the estrogen related receptor signaling pathway with the pleiotropic PPARgamma coactivator (PGC) (AID 1224823)
Method in brief: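 Luminescence readout (One-Glo, 30 min RT) from PGC/ERR cell line treated 18 h at 37 C with pin-tool-delivered DMSO compound solutions; cells plated 6 h before dosing. Quantitative HTS format.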

[10] = target: Luciferin 4-monooxygenase (Photinus pyralis) (UniProt P08659); assay: qHTS assay to identify small molecule inhibitors of firefly luciferase (AID 1224835); further: nearly all actives have a fitted effect of over 25% in size; further: potency means the concentration at half of the fitted maximal effect
Chain of Luciferin 4-monooxygenase (Photinus pyralis) (P08659 whole entry, looked up): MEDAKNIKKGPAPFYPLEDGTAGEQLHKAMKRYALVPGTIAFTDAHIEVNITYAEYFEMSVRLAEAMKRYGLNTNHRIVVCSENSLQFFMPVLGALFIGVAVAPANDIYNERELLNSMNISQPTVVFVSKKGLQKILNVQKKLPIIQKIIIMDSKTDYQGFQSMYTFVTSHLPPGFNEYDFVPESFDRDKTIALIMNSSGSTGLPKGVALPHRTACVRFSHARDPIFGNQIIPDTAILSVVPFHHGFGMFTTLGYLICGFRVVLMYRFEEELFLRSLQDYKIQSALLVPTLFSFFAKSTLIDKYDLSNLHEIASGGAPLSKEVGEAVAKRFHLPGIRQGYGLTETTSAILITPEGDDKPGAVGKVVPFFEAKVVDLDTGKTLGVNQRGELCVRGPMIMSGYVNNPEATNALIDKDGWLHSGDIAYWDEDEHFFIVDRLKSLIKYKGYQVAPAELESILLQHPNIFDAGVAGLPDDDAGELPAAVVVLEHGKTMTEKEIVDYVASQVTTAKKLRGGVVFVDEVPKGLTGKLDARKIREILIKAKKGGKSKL
Method in brief: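 Quantitative HTS format; KM concentrations of both substrates. Purified P. pyralis FLuc activity quantified from luminescence images.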

[11] = qHTS assay to identify small molecule agonists of the constitutive androstane receptor (CAR) signaling pathway - cell viability counter screen (AID 1224836); further: nearly all actives have a fitted effect of over 45% in size; further: potency means the concentration at half of the fitted maximal effect
Method in brief: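 HepG2 cells stably carrying hCAR and a CYP2B6-2.2kb reporter; 15-concentration compounds plus PK11195 (final 0.75 uM), 23 hr at 37 C/5% CO2. Viability read by CellTiter-Fluor fluorescence.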

[12] = qHTS assay to identify small molecule antagonists of the constitutive androstane receptor (CAR) signaling pathway - cell viability counter screen (AID 1224837); further: nearly all actives have a fitted effect of over 45% in size; further: potency means the concentration at half of the fitted maximal effect
Method in brief: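 To flag cytotoxic false antagonists, HepG2 hCAR/CYP2B6-2.2kb cells were treated 23 hr with 15-concentration compound series and 50 nM CITCO at 37 C/5% CO2; CellTiter-Fluor fluorescence was the measured end point.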

[13] = target: Nuclear receptor subfamily 1 group I member 3 (Homo sapiens) (UniProt Q14994); assay: qHTS assay to identify small molecule agonists of the constitutive androstane receptor (CAR) signaling pathway (AID 1224839);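 further: HepG2 cells stably carrying human CAR and a CYP2B6 luciferase reporter; series mostly up to about 92 µM; nearly all actives have a fitted effect of over 15% in size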
Chain of Nuclear receptor subfamily 1 group I member 3 (Homo sapiens) (Q14994 whole entry, looked up): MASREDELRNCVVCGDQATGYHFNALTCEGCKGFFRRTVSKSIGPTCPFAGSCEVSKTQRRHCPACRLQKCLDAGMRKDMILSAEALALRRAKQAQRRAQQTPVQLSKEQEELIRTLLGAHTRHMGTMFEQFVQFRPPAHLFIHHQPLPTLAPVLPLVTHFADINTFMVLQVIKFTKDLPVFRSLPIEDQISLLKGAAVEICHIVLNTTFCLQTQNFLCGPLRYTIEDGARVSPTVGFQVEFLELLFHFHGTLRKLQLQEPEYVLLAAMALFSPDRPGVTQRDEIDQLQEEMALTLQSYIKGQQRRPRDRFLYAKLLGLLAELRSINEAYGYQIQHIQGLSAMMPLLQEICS
Method in brief: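 HepG2 cells stably co-transfected with hCAR and a CYP2B6-2.2kb luciferase reporter; compounds at 15 concentrations with 0.75 uM PK11195 present. After 24 hr at 37 C, luciferase read by ONE-Glo luminescence.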

[14] = qHTS assay to identify small molecule antagonists of the estrogen related receptor signaling pathway with the pleiotropic PPARgamma coactivator (PGC) from Tox21 10K library - cell viability counter screen (AID 1224840; active means well fitted cell-killing curve with a large enough effect in the repeat runs, not every such curve was filed as active; further: nearly all actives have a fitted effect of over 40% in size; further: potency means the concentration at half of the fitted maximal effect)
Method in brief: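 Seeded PGC/ERR cells (2,000/well, 6 h, 37 C/5% CO2) get compound by pin tool; 17.5 h incubation at 37 C; CellTiter-Fluor added, 30 min, fluorescence measured.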

[15] = qHTS assay to identify small molecule antagonists of the estrogen related receptor signaling pathway with the pleiotropic PPARgamma coactivator (PGC) from Tox21 10K library (AID 1224841; call rule not given here; further: actives are mostly falling curves and most rising ones were filed inactive; nearly all actives have a fitted effect of over 50% in size; further: potency means the concentration at half of the fitted maximal effect)
Method in brief: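 Test chemicals dissolved in DMSO were applied to pre-incubated (6 h) PGC/ERR cells at 2,000 cells/well for an 18 h, 37 C treatment; reporter luminescence was then read using One-Glo.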

[16] = qHTS assay to identify small molecule agonists of the estrogen related receptor signaling pathway with the pleiotropic PPARgamma coactivator (PGC) from Tox21 10K library (AID 1224842); further: nearly all actives have a fitted effect of over 15% in size
Method in brief: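 PGC/ERR reporter cells (NTP line) were seeded 2,000 per well, rested 6 h at 37 C/5% CO2, then pin-dosed with compounds in DMSO for 18 h at 37 C; luciferase read by One-Glo luminescence after 30 min at room temperature.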

[17] = target: Thyrotropin receptor (Homo sapiens) (UniProt P16473); assay: qHTS assay to identify small molecule agonists of the thyroid stimulating hormone receptor (TSHR) signaling pathway (AID 1224843; calls by dose curve; further: nearly all actives have a fitted effect of over 45% in size)
Chain of Thyrotropin receptor (Homo sapiens) (P16473 whole entry, looked up): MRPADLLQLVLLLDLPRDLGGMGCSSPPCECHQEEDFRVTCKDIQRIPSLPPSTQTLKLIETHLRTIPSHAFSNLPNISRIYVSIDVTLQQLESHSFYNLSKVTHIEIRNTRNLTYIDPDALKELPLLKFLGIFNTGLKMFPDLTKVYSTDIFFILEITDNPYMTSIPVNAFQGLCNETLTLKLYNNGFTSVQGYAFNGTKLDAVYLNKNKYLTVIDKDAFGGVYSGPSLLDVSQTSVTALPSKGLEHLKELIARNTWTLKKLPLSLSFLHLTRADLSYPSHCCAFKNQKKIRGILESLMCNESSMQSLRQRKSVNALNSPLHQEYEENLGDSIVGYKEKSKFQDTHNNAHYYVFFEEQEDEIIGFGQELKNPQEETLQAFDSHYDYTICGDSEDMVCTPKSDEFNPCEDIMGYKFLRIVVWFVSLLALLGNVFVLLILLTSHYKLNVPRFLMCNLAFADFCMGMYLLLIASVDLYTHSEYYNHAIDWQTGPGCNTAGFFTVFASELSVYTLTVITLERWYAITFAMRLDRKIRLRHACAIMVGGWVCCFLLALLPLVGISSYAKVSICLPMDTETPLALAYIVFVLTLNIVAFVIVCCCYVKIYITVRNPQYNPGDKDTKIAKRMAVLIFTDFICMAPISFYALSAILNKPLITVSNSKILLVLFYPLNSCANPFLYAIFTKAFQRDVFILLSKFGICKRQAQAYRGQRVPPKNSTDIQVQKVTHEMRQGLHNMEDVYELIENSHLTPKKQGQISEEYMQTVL
Method in brief: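 Using 15 concentrations per compound in triplicate, cAMP production was monitored in TSHR-HEK293 cells after 30 min compound incubation at RT; HTRF reagents followed, with fluorescence intensity recorded after 1 h.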

[18] = system: estrogen-related receptor alpha (ERRalpha) with PGC-1alpha coactivator, human; assay: qHTS assay to identify small molecule antagonists of the estrogen related receptor signaling pathway with the pleiotropic PPARgamma coactivator (PGC) (AID 1224821; calls by dose curve)
Method in brief: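 PGC/ERR reporter cells; 6 h pre-incubation 37 C/5% CO2; pin-tool compound in DMSO, 18 h 37 C; One-Glo added, 30 min RT; luminescence read. qHTS antagonist mode.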

[19] = qHTS assay to identify small molecule antagonists of the estrogen related receptor (ERR) signaling pathway from Tox21 library - cell viability counter screen (AID 1224834); further: nearly all actives have a fitted effect of over 30% in size; further: potency means the concentration at half of the fitted maximal effect
Method in brief: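 Seeded ERR cells were rested 6 h at 37 C/5% CO2 before compounds, positive and negative controls or DMSO were added. Incubation continued for 17.5 h, and viability was then quantified by CellTiter-Fluor fluorescence.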

[20] = target: Nuclear receptor subfamily 1 group I member 3 (Homo sapiens) (UniProt Q14994); assay: qHTS assay to identify small molecule antagonists of the constitutive androstane receptor (CAR) signaling pathway (AID 1224838);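 further: HepG2 cells stably expressing hCAR with CYP2B6 luciferase reporter stimulated by CITCO; nearly all actives have a fitted effect of over 40% in size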
Method in brief: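 Human hepatoma HepG2 cells expressing hCAR and a CYP2B6 promoter (2.2 kb) luciferase construct; compound titration (15 points) with 50 nM CITCO final, 24 h at 37 C/5% CO2; luminescence via ONE-Glo after 30 min at room temperature.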

Structure (SMILES) | Potency [1] | Potency [2] | Potency [3] | Potency [4] | outcome [5] | Potency [6] | outcome [7] | Potency [8] | outcome [9] | Potency [10] | Potency [11] | Potency [12] | Potency [13] | Potency [14] | Potency [15] | Potency [16] | Potency [17] | outcome [18] | Potency [19] | Potency [20]
CC(C)C(=O)Nc1ccc([N+](=O)[O-])c(C(F)(F)F)c1 | inactive | inactive | inactive | inactive | inactive | 22.8 µM (active) | inactive | inactive | inactive | inactive | inactive | inactive | inactive | inactive | 28.1 µM (active) and 30.6 µM (active) and 21.1 µM (active) | inactive | inactive |  |  | 
O=S1(=O)OC(c2ccc(O)cc2)(c2ccc(O)cc2)c2ccccc21 | inactive | inactive | inactive | inactive |  |  |  |  |  | 31.7 µM (active) and 17.8 µM (active) and 12.3 µM (active) | 30.6 µM (active) and 27.3 µM (active) and 33.5 µM (active) | 27.3 µM (active) and 13.3 µM (active) | inactive | 30.6 µM (active) and 27.3 µM (active) and 21.1 µM (active) | 54.5 µM (active) and 61.1 µM (active) and inactive | inactive |  |  |  | 
COc1ccc2c(c1)c(CC(=O)O)c(C)n2C(=O)c1ccc(Cl)cc1 | inactive | inactive | inactive | inactive | inactive | inactive | inactive | inactive | inactive | inactive | inactive | inactive | inactive | inactive | 30.8 µM (active) and inactive | inactive | inactive | inactive | inactive | 
Nc1c2c(nc3ccccc13)CCCC2 | inactive | inactive | inactive | inactive | inactive | inactive | inactive | inactive | inactive | inactive | inactive | inactive | inactive | inactive | inactive | inactive | inactive | inactive | inactive | 
CN(C)C(=S)SC(=S)N(C)C | 5.02 µM (active) and 3.89 µM (active) and 1.9 µM (active) | 48.6 µM (active) | 1.77 µM (active) and 1.93 µM (active) and 2.37 µM (active) | 0.668 µM (active) |  |  |  |  |  | 25.8 µM (active) and 11.2 µM (active) and 12.3 µM (active) | 2.22 µM (active) and 1.72 µM (active) and 3.76 µM (active) | 1.57 µM (active) and 1.72 µM (active) and 2.37 µM (active) | inactive | 1.25 µM (active) and 1.37 µM (active) and 1.68 µM (active) | 1.25 µM (active) and 1.22 µM (active) and 2.37 µM (active) | inactive | inactive |  | 1.98 µM (active) and 1.54 µM (active) and 1.68 µM (active) | 
O=C(O)CC(O)C(=O)O (configuration not stated) | inactive | inactive | inactive | inactive |  |  |  |  |  | inactive | inactive | inactive | inactive | inactive |  |  | inactive |  |  | inactive
NC(CO)(CO)CO | inactive | inactive | inactive | inactive |  |  |  |  |  | inactive | inactive | inactive | inactive | inactive |  |  | inactive |  | inactive | inactive
